# RORg inh – qHTS for inhibitors of ROR gamma transcriptional activity. Drosophila S2 Gal4-RORgamma UAS-luciferase reporter, 20 h. Potency, µM (highest dose often 53.6 µM), for inactives: top-dose activity change, negative = inhibition, actives largely listed as inhibitors. 310,000 tested, 5.4% active. AID 2551, 2010; further: potency means the concentration at half of the fitted maximal effect; on the % scale 0 is the no-effect control and ±100 the full control effect; nearly all actives have a fitted effect of over 60% in size
# Target sequence (P51450 whole entry, looked up, the tested form may be a part): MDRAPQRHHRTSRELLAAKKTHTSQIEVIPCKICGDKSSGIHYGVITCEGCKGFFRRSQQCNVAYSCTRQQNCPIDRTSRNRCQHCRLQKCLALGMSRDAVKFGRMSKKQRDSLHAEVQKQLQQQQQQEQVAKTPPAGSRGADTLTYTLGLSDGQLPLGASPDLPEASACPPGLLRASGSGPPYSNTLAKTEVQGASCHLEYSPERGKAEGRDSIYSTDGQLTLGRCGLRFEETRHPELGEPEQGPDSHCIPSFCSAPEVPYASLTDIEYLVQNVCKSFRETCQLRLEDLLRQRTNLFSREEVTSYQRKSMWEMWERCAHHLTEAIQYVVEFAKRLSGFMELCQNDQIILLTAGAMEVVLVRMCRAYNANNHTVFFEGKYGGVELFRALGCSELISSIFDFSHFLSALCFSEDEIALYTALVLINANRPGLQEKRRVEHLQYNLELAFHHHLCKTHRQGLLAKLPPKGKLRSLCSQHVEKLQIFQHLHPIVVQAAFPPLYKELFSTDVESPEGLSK
#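 Drosophila S2 cells stably expressing Gal4-DBD/mouse RORγ fusion under metallothionein promoter plus UAS-luciferase; compound 1 h, then 700 uM CuSO4 induction for 20 h at ambient temperature; inhibition read as reduced luminescence.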
# IL1B secr inh – qHTS for Inhibitors of Inflammasome Signaling: IL-1-beta AlphaLISA Primary Screen; activity change, % at 57.5 µM; THP-1 LPS/ATP IL-1B secretion, AlphaLISA, 16 h; stronger effect = lower value; 360,000 tested, 4.7% active; in the data active means activity change below about -50%; inconclusive means mostly about -30% to -49%; further: on the % scale 0 is the no-effect control and ±100 the full control effect
#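 THP-1 cells pretreated 1 hr with compounds (up to 57.5 uM final), then stimulated with LPS (250 ng/mL final) plus ATP (1.25 mM final); secreted IL-1B measured by AlphaLISA after 16 hr, decreased signal indicating inhibition.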
# VP16 counter – VP16 counterscreen qHTS for inhibitors of ROR gamma transcriptional activity; Drosophila S2 Gal4-VP16 UAS-luciferase, luminescence, 20 h; Potency, µM (doses to about 53.6 µM), for inactives: at the top dose activity, negative = inhibition, most hits filed as inhibitors; 310,000 tested, 3.5% active; AID 2546, 2010;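 further: Gal4-VP16 expression switched on by copper sulfate through the metallothionein promoter; potency means the concentration at half of the fitted maximal effect; on the % scale 0 is the no-effect control and ±100 the full control effect; nearly all actives have a fitted effect of over 50% in size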
# MCF10A rerep – A quantitative high throughput screen for small molecules that induce DNA re-replication in MCF 10a normal breast cells; MCF 10A DNA re-replication, Hoechst nuclear intensity, 48 h; Potency, µM (series often up to 46.1 µM), for the others: at the highest dose activity, positive = re-replication, most hits filed as activators; 350,000 tested, 2.9% active; further: potency means the concentration at half of the fitted maximal effect; % of control where 0% means no effect; nearly all actives have a fitted effect of over 50% in size
# SW480 rereplic – A quantitative high throughput screen for small molecules that induce DNA re-replication in SW480 colon adenocarcinoma cells; SW480 DNA re-replication, Hoechst DNA content imaging, 48 h; Potency, µM (titrated, usually from 46.1 µM), for inactives: top-dose re-replication activation, usual class: activators; 340,000 tested, 1.8% active; AID 624297, 2012; further: potency means the concentration at half of the fitted maximal effect; % of control where 0% means no effect; nearly all actives have a fitted effect of over 55% in size
#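 Cells (250 per well) received 23 nL compound or DMSO by pin tool and were kept 48 hr at 37 C, 5% CO2. Nuclei were then stained with Hoechst for 40 min and scanned for DNA content.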
# The depositor's hits bear a star; i = inactive; ? = inconclusive; . = no result given; [ ] = dose if it differs, or a comment. Sampled rows, rich in hits. Any-hit rate of the full collection: about 11%. Unless noted, the call rests on the fitted dose curve; in most records, active means well fitted curve in the direction sought with a large enough effect; inconclusive means small, poorly fitted or top-dose-only effect, or another doubt; inactive means no such curve, though single readings can be large; an effect the other way counts as inactive or inconclusive.
SMILES,RORg inh,IL1B secr inh,VP16 counter,MCF10A rerep,SW480 rereplic
CC(NC(=O)/C(C#N)=C/c1ccc([N+](=O)[O-])o1)c1ccccc1 (configuration not stated),5.01µM*,-104.6*,2.51µM*,3.66µM*,3.66µM*
COc1ccccc1-c1c(C)nn2c(NCCN3CCCC3)cc(C)nc12,6.31µM*,?,7.08µM*,-1.1%,1.8%
O=C(N/N=C/c1ccccn1)c1cc(-c2ccccc2)nc2ccccc12,0.501µM*,0.0,0.794µM*,?,?
NC(c1ccccc1)c1cccs1 (configuration not stated),.,-8.7,.,.,.
CCc1c(C)sc(NC(=O)c2cccs2)c1C(=O)OC(C)C,8.9%,0.0,4.2%,10.3µM*,9.1%
Cc1cccc(C(=O)NC(=S)NNC(=O)c2ccc(Cl)cc2)c1,10µM*,0.0,?,?,18.3%
N=c1ccn(Cc2cccc(F)c2)cc1,?,14.9,10µM*,-3.3%,?
O=C(c1nc2ccc(Cl)cn2c1CNCC[C@@H]1C[C@@H]2C=C[C@H]1C2)N1CCCCCCC1,15.2%,-72.1*,5.5%,18.0%,19.8%
COc1ccc(/C=C(\C#N)C(=O)NCc2ccccc2)cc1O,11.0%,-85.8*,-5.4%,?,?
O=[N+]([O-])c1ccc(NS(=O)(=O)N2CCOCC2)cc1,.,13.4,.,-0.4%,-6.3%
CNc1ncnc2ccc(-c3cccc(OC)c3)cc12,36.9%,.,-12.0%,.,.
O=[N+]([O-])c1ccc(C=NN2CCCCCC2)cc1,.,?,.,-3.0%,-1.3%
CCc1ccc(NC(=O)c2ccc(OC)c([N+](=O)[O-])c2)cc1,37.2%,-8.2,-13.3%,-6.6%,-87.5%
CN1CCN(c2ncc3ncc(=O)n(-c4ccccc4)c3n2)CC1,-5.0%,.,-0.1%,.,.
CCc1cc(CNC(=O)c2ccc3nc(Cc4ccc(OC)c(OC)c4)oc3c2)on1,?,5.1,?,-4.2%,21.3%
CN(C)CCCNc1cc(C(C)(C)C)nc2c(-c3ccccc3)cnn12,1.41µM*,-98.0*,2.51µM*,?,?
S=C(NCCCNC(=S)Nc1ccccc1)Nc1ccccc1,?,-21.3,5.1%,6.1%,?
CCCCCCCCCCCCCC[n+]1ccc(C)cc1,?,.,3.98µM*,55.4%,?
O=C(N/C(=C/c1ccco1)C(=O)N1CCOCC1)c1ccccc1Br,-17.3%,i,5.2%,-7.4%,-3.3%
O=C(c1ccccc1)N1CCN(C2CCCCC2)CC1,0.3%,14.8,-1.2%,-1.5%,-1.9%
Cc1cc2ncc(-c3cccs3)nc2cc1C,10µM*,8.0,?,-0.8%,0.6%
CC(=O)Nc1ccc(NC(=O)CSc2ncc(C(=O)Nc3ccc(F)cc3)c(=O)n2C)cc1,.,-59.0*,.,?,?
CCc1sc(C(=O)Nc2ccc3nc(C)sc3c2)cc1C,.,-51.9*,.,?,-5.9%
O=[N+]([O-])c1ccccc1N/N=C\c1ccccc1Cl,-21.3%,-3.1,-0.6%,2.2%,-1.0%[9.22 µM]
C=CC[C@H](CC(=O)N[C@H](CO)Cc1ccccc1)C(=O)N[C@@H](COC(=O)[C@@H](CC=C)CC(=O)OC(C)(C)C)Cc1c[nH]c2ccccc12,.,-13.4,.,29.1%,14.6%
COc1cc(C(=O)N(C)CC2CCN(CCc3cccc(C(F)(F)F)c3)CC2)ccc1C,-19.3%,-86.4*,-2.3%,?,?
CN1CCN(c2ncc3nc(-c4cn(C)c5ccccc45)c(=O)n(Cc4cccs4)c3n2)CC1,-11.3%,.,?,.,.
CN(C)S(=O)(=O)c1ccc(N2CCCC2)c(C(=O)Nc2nc3ccc(F)cc3s2)c1,?,-50.9*,11.7%,9.7%,2.4%
